Rows were chosen to be rich in hits. Some 2% of all compounds tested hit in one or more screens of this group.
BJeLR lethal: MLPCN primary cell-based screen for lethality selective to Ras in HRASV12 cells. BJeLR (HRASV12) viability, CellTiter-Glo ATP luminescence, 48 h. inhibition, % (concentration not given with the values). 300,000 compounds, 0.17% hits. AID 1554, 2009; in the data active means inhibition above about 50%
PfHsp40 rescue: rescue of yeast from PfHsp40 toxicity, primary screen, S. cerevisiae, ATP luminescence | S. cerevisiae expressing PfHsp40, growth rescue | growth rescue, % at 12.5 µM | 340,000 compounds, 0.68% hits | AID 504582, 2011; in the data active means growth rescue above about 28%, passing the limit was not always enough;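 further: yeast W303a lacking pdr1 and pdr3 grown in galactose medium; growth measured after three days at 30 °C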
Y pestis TopoI: Yersinia pestis topoisomerase I inhibitors, primary screen, biochemical, cleavage product accumulation, plate reader, single point; activity, % at 10 µM; 360,000 compounds, 0.064% hits; AID 504884, 2011; Y. pestis Topo-I cleavage product accumulation; DNA topoisomerase I (Yersinia pestis CO92); in the data active means activity above about 50%, passing the limit was not always enough
PrPC TRFRET: inhibitors of human cell surface prion protein PrPC, primary screen, cell-based, TR-FRET. AID 720596, 2013. inhibition, % at 13.8 µM. 370,000 compounds, 0.43% hits. TR-FRET read-out. Major prion protein (Homo sapiens), P04156; in the data active means inhibition above about 24%; further: 0% = median of the test wells and 100% = reference compound wells
CCHFV vOTU inh: CCHFV vOTU protease inhibitors, primary screen, biochemical, Pep-AMC substrate, fluorescence | AID 651958, 2012 | 370,000 compounds, 0.55% hits | inhibition, % at 11.5 µM; in the data active means inhibition above about 30%; further: 0% = vehicle wells with enzyme and 100% = no enzyme wells
PrP 5UTR inh: inhibition of PrP 5' UTR reporter expression; 340,000 compounds, 0.35% hits; AID 488862, 2010; inhibition, % (no concentration beside the values); cell-based PrP 5' UTR mRNA reporter, plate reader; in the data active means inhibition above about 52%; further: 0 = median of the neutral control wells
* = called active by the depositor; . = not tested or not shown.

SMILES	BJeLR lethal	PfHsp40 rescue	Y pestis TopoI	PrPC TRFRET	CCHFV vOTU inh	PrP 5UTR inh
Cc1ccc(NC(=O)CSc2nsc(SCC(=O)Nc3ccc(C)cc3C)c2C#N)c(C)c1	0	55*	7	0	-7	-26
CC(C)CN1C(=O)C[C@]2(C(=O)N(C)c3ccc(NS(=O)(=O)C4CCCCC4)cc32)C1c1ccccc1 (stereo partly drawn)	.	.	.	-9	5	.
O=C(Nc1nc2ncccn2c1-c1ccccc1)c1ccc(F)cc1	.	.	.	2	-8	.
COc1cc2cnc(-c3ccccc3)c(C(=O)c3ccc(F)cc3)c2cc1OC	.	411*	35	-6	5	-2
CCCC1CCC2(CC1)CCC2OC(=S)NCc1cccc(F)c1 (stereo not drawn)	.	.	.	0	.	.
Oc1ccc(CN2CCN(c3ccccc3)CC2)c2cccnc12	-14	2	-3	.	.	-10
CC(=O)OCC1OC(n2cc(F)c(=O)[nH]c2=O)C(OC(C)=O)C1OC(C)=O (stereo not drawn)	-5	-1	8	-6	2	-83
COc1ccc(N2CCN(C(=O)NC3CCCCC3)CC2)cc1	4	0	1	2	2	-20
CN1OC[C@@H]2CN(C(=S)Nc3cc(C(F)(F)F)cc(C(F)(F)F)c3)[C@H](c3ccccc3Br)C[C@@H]21	.	.	.	4	16	.
CCOC(=O)CC[C@H]1CC[C@]2(CCCN(C(=O)c3ccccc3)C2)O1	.	.	.	-1	1	.
C=CCOC(=O)N[C@@H](c1cccc(OC)c1)[C@@H](C)/C=C/CC(=O)O	.	.	.	-2	-3	.
N#C/C(=C\c1cn(Cc2ccccc2F)c2ccccc12)C(=O)NCc1ccco1	-8	0	83*	9	-4	-16
C[C@@H]1CN(C(=O)OC(C)(C)C)CCN1c1ccc(Br)c(C#N)c1	.	.	.	5	8	.
CC(=O)Nc1sc2c(c1-c1nc3ccccc3s1)CCN(C(C)C)CC2	.	.	.	2	.	.
COc1cccc(-c2sc3ccc(OC)cc3c2-c2ccc(O)cc2)c1	.	103*	8	6	1	-3
Nc1ncnc2c1ncn2[C@@H]1O[C@H](CO)[C@@H](O)[C@H]1O	6	-3	7	1	1	-18
CC[C@@]1(O)C(=O)OCc2c1cc1n(c2=O)Cc2cc3c(N)cccc3nc2-1	78*	0	0	10	5	31
Cc1ccc(CNC(=O)c2ccc3c(=O)c(O)c(-c4ccc(C)cc4)[nH]c3c2)cc1	-1	164*	18	-3	3	37
O=C1C2C3C=CC(C3)C2C(=O)N1CCCCN1C(=O)C2C3C=CC(C3)C2C1=O (stereo not drawn)	-2	-1	-6	2	12	-8
O=C(CCl)N=c1sccn1Cc1ccccc1Cl	110*	0	1	1	-11	-17
Cc1cc(NS(=O)(=O)c2ccc(C3CCCCC3)cc2)no1	-3	510*	13	-4	19	-33
Cc1onc(-c2c(F)cccc2Cl)c1C(=O)Nc1nccs1	5	-1	5	-3	5	-14
O=C1CCC[C@H]2C[C@H](NCCc3ccncc3)CC[C@]23CCCN13	.	.	.	2	.	.
Cc1ccc(-c2csc(NC(CO)c3nc4ccccc4n3CCOCCO)n2)cc1 (stereo not drawn)	-8	34*	0	-4	-7	-15
O=C1C(F)=CC(COC(c2ccccc2)(c2ccccc2)c2ccccc2)OC1n1cc(F)c(=O)[nH]c1=O (stereo not drawn)	.	154*	36	9	16	-15
SMILES	BJeLR lethal	PfHsp40 rescue	Y pestis TopoI	PrPC TRFRET	CCHFV vOTU inh	PrP 5UTR inh
CCCCC(c1nnnn1Cc1ccco1)N1CCN(c2nc3ccccc3s2)CC1 (stereo not drawn)	2	27*	47	10	15	-14
COc1cc(/C=C2/C(=O)N(c3ccccc3)N=C2C)ccc1OS(=O)(=O)c1ccccc1	-6	.	.	.	.	.
CCOc1ccc(-n2c(SCC(=O)Nc3ccc(OCc4ccccc4)cc3)nnc2-c2ccc(Cl)cc2)cc1	.	.	.	-3	0	.
Cn1nc(Cc2cccc3ccccc23)c(C#N)c1N	0	1	-7	2	2	-16
Clc1ccc(-c2n[nH]c3c2CCC3)cc1Cl	1	241*	22	3	15	-11
COC(=O)c1nnn(CC(=O)Nc2cccc(OC)c2)c1C(=O)OC	-9	80*	1	2	2	0
N#CC1=C(N)SC(N)=C(C#N)C1c1c(Cl)cccc1Cl	-1	-2	-5	41*	2	-10
C[C@H]1COC(=O)[C@H](Cc2ccc(F)cc2)C/C=C\C[C@@H](CC(=O)N(CCO)Cc2ccccc2)C(=O)N1	.	55*	27	2	-6	-20
O=C(NCCc1ccccc1)OCc1cn(-c2cccc(Cl)c2)nn1	.	.	.	-7	3	.
CCOC(=O)C1=CN(Cc2cccc(-c3cccnc3)c2)S(=O)(=O)N(C)C1C (stereo not drawn)	.	2	16	-1	-2	-11
O=C(c1cc(COc2ccc3ncccc3c2)on1)N1CCC(O)CC1	11	0	11	9	-10	-26
CN(C)c1ccc(-n2cccc2/C=C/[N+](=O)[O-])cc1	9	230*	-6	0	2	-2
Cc1cc(Br)c2nc(-c3ccc(F)cc3)c(Cc3cccc(Cl)c3)n2c1	.	.	.	3	-5	.
COc1ccc(C=NNC(=O)c2ccccc2NS(=O)(=O)c2cccs2)cc1O	.	-1	3	9	10	-16
Cc1cc(-c2cc(NC(=O)Cc3c[nH]c4ccccc34)ccc2N(C)c2cccnc2)ccc1F	.	.	.	2	-3	.
COc1ccc(C(=O)NNC(=S)NC(=O)/C=C/c2cccs2)cc1	5	74*	4	6	9	6
CC[C@H](C(=O)Nc1ccccc1N1CCCC1)c1ccccc1	.	.	.	9	6	.
C(=N\NC1=Nc2cccc3cccc1c23)/c1ccccn1	-1	327*	9	3	7	-100
CCN(CC)C(=S)Nc1ccc(OC(F)F)cc1	-7	-2	1	3	-15	-14
Cc1ccc(C(=O)Nc2nc(-c3ccccn3)cs2)s1	.	59*	-13	20	29	10
CCn1c2ccc(C)cc2c2nc3cc(C(=O)O)ccc3nc21	12	312*	0	-4	-4	1
Fc1ccc(Cn2ccc3ccc(-c4ccc5ccn(Cc6ccc(F)cc6F)c5c4)cc32)c(F)c1	.	.	.	6	21	.
CCC1(CC)Cc2ccccc2-c2nc(NN)[nH]c(=O)c21	17	0	4	0	-35	-13
